# Reference: PubChem BioAssay AID1259354 (Paczesny and Yang Labs, IUPUI and University of Michigan, 2018)
# The campaign covered roughly 78,000 compounds. About 1,800 (2.3%) were called active. Roughly 27% stayed inconclusive and do not appear here. No stated cut-off is given here; in the data, active means inhibition above about 30%; inconclusive means mostly about 10% to 28%; inactive means weaker than that. The full list was thinned out, with actives kept by preference.
# Target: Interleukin-1 receptor-like 1 (Homo sapiens) (UniProt Q01638)
# Sequence (Q01638 whole entry, looked up): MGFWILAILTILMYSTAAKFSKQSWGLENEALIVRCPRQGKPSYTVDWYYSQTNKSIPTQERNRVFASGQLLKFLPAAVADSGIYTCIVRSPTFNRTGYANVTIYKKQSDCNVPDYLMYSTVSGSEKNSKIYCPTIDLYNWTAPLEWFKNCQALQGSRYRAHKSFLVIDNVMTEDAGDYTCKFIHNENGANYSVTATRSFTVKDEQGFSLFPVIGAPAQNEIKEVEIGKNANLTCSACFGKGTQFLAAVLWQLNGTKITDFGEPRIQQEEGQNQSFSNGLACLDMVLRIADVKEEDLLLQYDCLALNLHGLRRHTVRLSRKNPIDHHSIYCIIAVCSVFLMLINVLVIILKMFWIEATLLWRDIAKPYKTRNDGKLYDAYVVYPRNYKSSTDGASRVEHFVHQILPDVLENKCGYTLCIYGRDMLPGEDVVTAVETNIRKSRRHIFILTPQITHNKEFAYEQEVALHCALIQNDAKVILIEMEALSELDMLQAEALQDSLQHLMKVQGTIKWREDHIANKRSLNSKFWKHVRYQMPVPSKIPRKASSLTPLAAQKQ
# Assay: inhibitors of human ST2 (IL1RL1) binding to IL-33, primary screen, biochemical, AlphaLISA (AID 1259354)
# Conditions: AlphaLISA ST2-Fc/biotin-IL-33 interaction, 1 h; at 17 µM, stronger effect = higher value
row,SMILES,inhibition
1,CCN(CC)c1ccc([N+](=O)[O-])c2cccnc12,56% (active)
2,CCN(CC)CCNc1ccc([N+](=O)[O-])c2cccnc12,inactive
3,CCOC(=O)C1C2NC(=O)N(c3cccc(C)c3)C1(C)Oc1c(OC)cccc12 (stereo not given),inactive
4,COc1cc(CN2CCN(Cc3ccccc3)CC2)cc(I)c1O,inactive
5,C/C=C(\C)CN1CCC2(CCNCC2)C1,inactive
